Here are results for 22 compounds from PubChem BioAssay.

Values without a mark were called inactive. Calls of active or inactive are those of the source.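 Rule for the calls: active = z-score of at least 1.8 in each of two replicates, scored against plate mean and spread of sample wells; inactive = the rest.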

The nature of this test: viability rescue of complex I mutant cybrids, primary screen, cell-based, galactose medium, ATP luminescence (AID 1645843).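 Note: positive z means more ATP and so rescue of galactose-driven cybrid death.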 The following applies: complex I mutant cybrid cells, 72 h, hits give high values.
`CCN1CCCC(C(=O)N2CCC(n3cc(C(C)(C)C)nn3)CC2)C1` (configuration not stated): the z-score was 0.15. The same measure for `CCn1ncc2[nH]c(-c3c(OC)ccc4ccccc34)nc21`: 0.04; for `Cc1ccc2c(C(=O)N3CCCCC3C)cc(-c3cnn(C(C)C)c3)nc2c1` (configuration not stated): -0.16. For the compound `Cc1ccc(F)cc1-c1cccc(C(=O)c2nccn2C)c1`, the z-score is -0.54. Regarding `O=c1c2ccc(C(F)(F)F)cc2ncn1CCC1CCCCN1C1CCCC1` (configuration not stated), the z-score was -0.69. The same measure for `O=C(Nc1cccc(-c2cncnc2)c1)c1ccc2c(c1)OCO2`: -0.62; for `CCCCc1cn(C2CCN(C(=O)C3CCCCCC3)CC2)nn1`: -0.56.

In the case of `Cn1cc(-c2ccccc2OC2(C(=O)O)CCSCC2)cn1`, the z-score is 1.44. Regarding `Cc1cn(CC(=O)Nc2cnn(C)n2)nc1-c1cccs1`, the z-score was 0.735. Regarding `Cc1nn(C)c(C)c1-c1ccnc(N(C)Cc2cnn(C(C)C)c2)n1`, the z-score was 0.67.

Turning to `CCc1ncc(C(=O)N2CCCC(Cn3cc(-c4ccccc4)nn3)C2)cn1` (configuration not stated), the z-score was 0.19. As to `COc1ccc(CNCC2COCCO2)cc1OC` (configuration not stated), the z-score was 3.29 (active). With `Cc1nn(C)c(C)c1-c1ccnc(NCCc2nc(-c3ccccn3)no2)n1`, the z-score was -0.395. Turning to `COc1cccc2c(C)cc(N3CCC[C@H]3CO)nc12`, the z-score is -0.095. Consider `Cc1nsc(NC(=O)N2CCCCC2c2ccc(F)cc2)n1` (configuration not stated), for which the z-score is -0.445. As to `Cc1nn(C)c(C)c1-c1ccnc(NCc2cnc3ccccn23)n1`, the z-score is -0.925.

Regarding `Cc1nsc(NC(=O)NCCC2CCCCCC2)n1`, the z-score was -1.07. As to `COc1ccc2c(c1)C=C(CNc1cccnc1)CO2`, the z-score is 0.615. Turning to `Cc1cnc(CNC(=O)c2cccc(Nc3ncnc4c3cnn4C)c2)cn1`, the z-score is -0.83. As for `Cc1nc(C(C)Nc2ncnc3sccc23)cs1` (configuration not stated), the figure is 0.845; as for `O=C(c1ccccc1-c1nn[nH]n1)N1CCc2[nH]cnc2C1c1ccccn1` (configuration not stated), 0.23; as for `CCc1ncc(-c2cc(C(=O)N3CCC(C)(C)C3)c3ccc(F)cc3n2)cn1`, -0.56.
